Experimental data taken from PubChem BioAssay (EPA / NIEHS).
Activity calls are given as the source filed them. Rule for the calls: active = hit-call score of the fitted dose curve at least 0.9, where 1 is the maximum; inactive = score below 0.9.

Legend:
Settings in all cases: mRNA level, 48 h; actives raise or lower the signal
CYP3A5 (gene 1577) = test: LTEA_HepaRG_CYP3A5: Life Technologies and Expression Analysis (LTEA) Assay for CYP3A5 using HepaRG (AID 2283493)
Summary of the method: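 HepaRG plated 48 h, switched to serum-free induction medium, chemicals added 48 h (max 100 uM, half-log, 0.5% DMSO). RNA isolated; CYP3A5 by TaqMan qRT-PCR. Gain/loss vs DMSO.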

[1] = read-out: Fatty Acid-Binding Protein 1 (FABP1), FABP1 (gene 2168); test: LTEA_HepaRG_FABP1: Life Technologies and Expression Analysis (LTEA) Assay for Fatty Acid-Binding Protein 1 (FABP1) using HepaRG (AID 2283494)
Summary of the method: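 HepaRG, 48 h post-plating switched to serum-free induction medium, then dosed 48 h (duplicate, 8 pts, ≤100 uM, 0.5% DMSO). RNA → Fluidigm TaqMan qRT-PCR, FABP1 normed to ACTB/GAPDH/POLR2A. Bidirectional curve fit vs DMSO.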

[2] = read-out: Cytochrome P450 4A22 (Homo sapiens) (UniProt Q5TCH4); test: LTEA_HepaRG_CYP4A22: Life Technologies and Expression Analysis (LTEA) Assay for Cytochrome P450 4A22 (CYP4A22) using HepaRG (AID 2283495)
Summary of the method: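 qRT-PCR of CYP4A22 mRNA (Fluidigm TaqMan, normalized to three housekeeping genes) after 48 h chemical exposure of HepaRG cells; 8-point half-log series, top 100 uM, 0.5% DMSO vehicle. Bidirectional curve fitting vs DMSO baseline.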

[3] = read-out: Cytochrome P450 7A1 (Homo sapiens) (UniProt P22680); test: LTEA_HepaRG_CYP7A1: Life Technologies and Expression Analysis (LTEA) Assay for Cytochrome P450 7A1 (CYP7A1) using HepaRG (AID 2283496)
Summary of the method: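 HepaRG cells plated 48 h, then switched to serum-free induction medium and exposed in duplicate for 48 h to 8-point half-log series from 100 uM in 0.5% DMSO. CYP7A1 mRNA by qRT-PCR (TaqMan), normalized to ACTB/GAPDH/POLR2A; bidirectional fit versus DMSO.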

[4] = read-out: Glutathione S-Transferase (GSTA2), GSTA2 (gene 2939); test: LTEA_HepaRG_GSTA2: Life Technologies and Expression Analysis (LTEA) Assay for Glutathione S-Transferase (GSTA2) using HepaRG (AID 2283497)
Summary of the method: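 HepaRG, 48 h dosing, 8-pt half-log CRC from 100 uM, 0.5% DMSO vehicle, n=2; RNA → Fluidigm TaqMan qRT-PCR; GSTA2 vs ACTB/GAPDH/POLR2A; gain/loss fit vs DMSO.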

[5] = read-out: Glutamate-cysteine ligase catalytic (GCLC), GCLC (gene 2729); test: LTEA_HepaRG_GCLC: Life Technologies and Expression Analysis (LTEA) Assay for Glutamate-cysteine ligase catalytic (GCLC) using HepaRG (AID 2283498)
Summary of the method: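 Read-out is GCLC transcript level by Fluidigm-based TaqMan qRT-PCR, normalized to three housekeeping genes and fitted in both directions relative to 0.5% DMSO. Human HepaRG cells received chemicals for 48 h, up to 100 uM.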

[6] = read-out: growth arrest and DNA damage 45 (GADD45G), GADD45G (gene 10912); test: LTEA_HepaRG_GADD45G: Life Technologies and Expression Analysis (LTEA) Assay for growth arrest and DNA damage 45 (GADD45G) using HepaRG (AID 2283499)
Summary of the method: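 Differentiated human HepaRG cells in serum-free induction medium were exposed for 48 h to 8 half-log concentrations up to 100 uM in 0.5% DMSO, in duplicate. GADD45G mRNA was measured by TaqMan qRT-PCR, normalised to ACTB, GAPDH and POLR2A, and fitted bidirectionally against DMSO.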

[7] = read-out: Glutamate-cysteine ligase regulatory (GCLM), GCLM (gene 2730); test: LTEA_HepaRG_GCLM: Life Technologies and Expression Analysis (LTEA) Assay for Glutamate-cysteine ligase regulatory (GCLM) using HepaRG (AID 2283500)
Summary of the method: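 Cells were plated, cultured 48 h, switched to serum-free induction medium, then dosed in duplicate for 48 h at eight half-log concentrations up to 100 uM. RNA was then profiled by qRT-PCR; gain or loss versus DMSO was fitted.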

[8] = read-out: Glutathione S-transferase M3 (GSTM3), GSTM3 (gene 2947); test: LTEA_HepaRG_GSTM3: Life Technologies and Expression Analysis (LTEA) Assay for Glutathione S-transferase M3 (GSTM3) using HepaRG (AID 2283501)
Summary of the method: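 Differentiated HepaRG cells in serum-free induction medium were exposed in duplicate for 48 h to 8 half-log concentrations up to 100 uM in 0.5% DMSO. GSTM3 mRNA was measured by TaqMan qRT-PCR, normalized to ACTB/GAPDH/POLR2A, and fitted bidirectionally versus DMSO.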

[9] = read-out: Heat shock 70 kDa protein 1 (HSPA1A), gene 3303; test: LTEA_HepaRG_HSPA1A: Life Technologies and Expression Analysis (LTEA) Assay for Heat shock 70 kDa protein 1 (HSPA1A) using HepaRG (AID 2283502)
Summary of the method: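 Readout is HSPA1A transcript level by microfluidic qRT-PCR, normalized to three housekeeping genes and analysed for gain or loss of signal relative to 0.5% DMSO. Human HepaRG cultures received test chemicals for 48 h at up to 100 uM.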

[10] = read-out: Hypoxia-inducible factor 1-alpha (Homo sapiens) (UniProt Q16665); test: LTEA_HepaRG_HIF1A: Life Technologies and Expression Analysis (LTEA) Assay for Hypoxia-inducible factor 1 (HIF1A) Trancription factor using HepaRG (AID 2283503)
Summary of the method: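 Differentiated HepaRG cells in serum-free induction medium exposed 48 h, in duplicate, to 8-point half-log series from 100 uM in 0.5% DMSO. HIF1A mRNA measured by TaqMan qRT-PCR, normalized to ACTB/GAPDH/POLR2A, fitted bidirectionally versus DMSO.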

[11] = read-out: 3-Hydroxy-3-Methylglutaryl-CoA Synthase 2 (HMGCS2), HMGCS2 (gene 3158); test: LTEA_HepaRG_HMGCS2: Life Technologies and Expression Analysis (LTEA) Assay for 3-Hydroxy-3-Methylglutaryl-CoA Synthase 2 (HMGCS2) using HepaRG (AID 2283504)
Summary of the method: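 Differentiated human HepaRG cells were exposed in duplicate for 48 h in serum-free induction medium to eight concentrations (top 100 uM, half-log steps, 0.5% DMSO). HMGCS2 mRNA was quantified by TaqMan qRT-PCR, normalised to ACTB, GAPDH and POLR2A, then fitted bidirectionally against DMSO.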

HGF (gene 3082) = test: LTEA_HepaRG_HGF: Life Technologies and Expression Analysis (LTEA) Assay for Hepatocyte Growth Facto (HGF) using HepaRG (AID 2283505)
Summary of the method: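 Differentiated human HepaRG cells in serum-free induction medium were exposed in duplicate for 48 h to eight concentrations (top 100 uM, half-log steps, 0.5% DMSO). HGF mRNA was quantified by qRT-PCR, normalized to ACTB, GAPDH and POLR2A.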

[12] = read-out: Insulin Like Growth Factor 1 (IGF1), IGF1 (gene 3479); test: LTEA_HepaRG_IGF1: Life Technologies and Expression Analysis (LTEA) Assay for Insulin Like Growth Factor 1 (IGF1) using HepaRG (AID 2283506)
Summary of the method: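 HepaRG, plated 48 h, then switched to serum-free induction media; test chemical 8-pt half-log from 100 uM (0.5% DMSO), duplicate, 48 h. Lysis in RLT, TaqMan qRT-PCR, norm. ACTB/GAPDH/POLR2A. Bidirectional fit vs DMSO.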

[13] = read-out: Intercellular Adhesion Molecule 1 (ICAM1), ICAM1 (gene 3383); test: LTEA_HepaRG_ICAM1: Life Technologies and Expression Analysis (LTEA) Assay for Intercellular Adhesion Molecule 1 (ICAM1) using HepaRG (AID 2283507)
Summary of the method: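 Differentiated HepaRG cells in serum-free induction medium were exposed in duplicate for 48 h to eight half-log concentrations up to 100 uM in 0.5% DMSO. Transcript levels were measured by qRT-PCR normalized to ACTB, GAPDH and POLR2A; bidirectional fits relative to DMSO.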

[14] = read-out: Insulin-like growth factor-binding protein 1 (IGFBP1), IGFBP1 (gene 3484); test: LTEA_HepaRG_IGFBP1: Life Technologies and Expression Analysis (LTEA) Assay for Insulin-like growth factor-binding protein 1 (IGFBP1) using HepaRG (AID 2283508)
Summary of the method: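 Differentiated human HepaRG cells in serum-free induction medium were exposed in duplicate for 48 h to eight concentrations, top 100 uM with half-log dilutions, in 0.5% DMSO. Transcript levels came from qRT-PCR normalised to ACTB, GAPDH and POLR2A, fitted bidirectionally against DMSO.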

[15] = read-out: Interleukin 6 (IL6), IL6 (gene 3569); test: LTEA_HepaRG_IL6: Life Technologies and Expression Analysis (LTEA) Assay for Interleukin 6 (IL6) using HepaRG (AID 2283509)
Summary of the method: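 HepaRG, ~100,000 cells/well, 48 h pre-culture; serum-free induction medium; cmpd 8-pt half-log from 100 uM, 0.5% DMSO, duplicate, 48 h. Lysis in RLT, TaqMan qRT-PCR; gain or loss vs DMSO.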

[16] = read-out: Interleukin 6 Receptor (IL6R), IL6R (gene 3570); test: LTEA_HepaRG_IL6R: Life Technologies and Expression Analysis (LTEA) Assay for Interleukin 6 Receptor (IL6R) using HepaRG (AID 2283510);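 for AC50: TaqMan qRT-PCR signal normalized to ACTB GAPDH and POLR2A housekeeping genes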
Summary of the method: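 Readout is IL6R transcript level by TaqMan qRT-PCR, normalized to three housekeeping genes and fitted bidirectionally against 0.5% DMSO controls. Human HepaRG cells received chemicals for 48 h in serum-free induction medium, highest concentration 100 uM.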

[17] = read-out: Potassium channel subfamily K member 1 (KCNK1), KCNK1 (gene 3775); test: LTEA_HepaRG_KCNK1: Life Technologies and Expression Analysis (LTEA) Assay for Potassium channel subfamily K member 1 (KCNK1) using HepaRG (AID 2283511)
Summary of the method: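 Gain or loss of KCNK1 mRNA is the read-out, quantified by qRT-PCR against three housekeeping genes after 48 h chemical treatment of human HepaRG liver cells. Concentrations ran from 100 uM downward in half-log steps, vehicle 0.5% DMSO.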

[18] = read-out: Keratin 19 (KRT19), KRT19 (gene 3880); test: LTEA_HepaRG_KRT19: Life Technologies and Expression Analysis (LTEA) Assay for Keratin 19 (KRT19) using HepaRG (AID 2283512)
Summary of the method: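 Differentiated human HepaRG cells, plated 48 h, were exposed in duplicate for 48 h in serum-free induction medium to eight half-log concentrations up to 100 uM in 0.5% DMSO. KRT19 mRNA was quantified by qRT-PCR, normalized to ACTB, GAPDH and POLR2A, and fitted bidirectionally versus DMSO.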

Measured: AC50

Hypoxia-inducible factor 1-alpha (Homo sapiens), sequence (Q16665 whole entry, looked up): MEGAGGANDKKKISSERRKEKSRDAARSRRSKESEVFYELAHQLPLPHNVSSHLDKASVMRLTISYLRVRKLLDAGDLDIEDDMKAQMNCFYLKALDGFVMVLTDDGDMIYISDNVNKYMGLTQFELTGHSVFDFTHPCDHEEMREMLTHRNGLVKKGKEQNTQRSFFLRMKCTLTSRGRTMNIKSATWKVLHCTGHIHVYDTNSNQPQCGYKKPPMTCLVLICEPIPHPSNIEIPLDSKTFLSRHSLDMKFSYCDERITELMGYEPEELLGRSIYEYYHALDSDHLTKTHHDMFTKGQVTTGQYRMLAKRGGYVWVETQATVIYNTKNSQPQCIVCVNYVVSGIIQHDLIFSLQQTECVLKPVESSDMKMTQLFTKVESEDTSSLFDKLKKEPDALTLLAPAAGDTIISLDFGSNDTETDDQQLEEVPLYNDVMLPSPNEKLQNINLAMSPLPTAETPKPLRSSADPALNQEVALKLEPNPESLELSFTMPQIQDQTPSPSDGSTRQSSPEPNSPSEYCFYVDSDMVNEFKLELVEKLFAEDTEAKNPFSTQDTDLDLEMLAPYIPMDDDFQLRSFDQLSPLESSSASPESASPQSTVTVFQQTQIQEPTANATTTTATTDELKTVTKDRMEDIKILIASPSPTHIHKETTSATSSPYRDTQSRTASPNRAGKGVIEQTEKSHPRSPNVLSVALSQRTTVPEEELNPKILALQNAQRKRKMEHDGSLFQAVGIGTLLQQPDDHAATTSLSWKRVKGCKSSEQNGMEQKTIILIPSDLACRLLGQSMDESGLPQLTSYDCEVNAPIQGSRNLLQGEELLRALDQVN

CCOC(=O)NCCOc1ccc(Oc2ccccc2)cc1
active: CYP3A5 (gene 1577) 84.8 µM | [1] 79.1 µM | [2] 83.2 µM | [3] 83.9 µM | [4] 88.5 µM | [6] 73.5 µM | [7] 82.4 µM | [11] 77.1 µM | [12] 89.5 µM | [14] 73.1 µM | [15] 77.9 µM | [16] 20.7 µM | [18] 89.8 µM
inactive: [5] | [8] | [9] | [10] | HGF (gene 3082) | [13] | [17]

CCNc1nc(N)nc(Cl)n1
inactive: all assays above

CCN(Cc1c(F)cccc1Cl)c1c([N+](=O)[O-])cc(C(F)(F)F)cc1[N+](=O)[O-]
active: [1] 38.7 µM | [3] 50 µM | [4] 11.7 µM | [5] 50 µM | [7] 50 µM | [9] 50 µM | [11] 50 µM | [12] 50 µM | [14] 28.8 µM | [18] 18.1 µM
inactive: CYP3A5 (gene 1577) | [2] | [6] | [8] | [10] | HGF (gene 3082) | [13] | [15] | [16] | [17]

CCCCOC(=O)C(C)Oc1ccc(Oc2ccc(C(F)(F)F)cn2)cc1 (stereo not given)
inactive: all assays above

C[C@]12CC[C@@H]3c4ccc(O)cc4C[C@@H](CCCCCCCCCS(=O)CCCC(F)(F)C(F)(F)F)[C@H]3[C@@H]1CC[C@@H]2O (stereo not given in full)
active: CYP3A5 (gene 1577) 15.7 µM | [1] 25.8 µM | [3] 15 µM | [4] 28.1 µM | [5] 19.9 µM | [6] 13 µM | [7] 0.0464 µM | [8] 29.8 µM | [11] 33.6 µM | HGF (gene 3082) 0.0444 µM | [13] 0.0415 µM | [14] 22.3 µM | [15] 13.9 µM | [16] 24.3 µM | [17] 0.0883 µM
inactive: [2] | [9] | [10] | [12] | [18]

c1ccc(Nc2ccccc2)cc1
inactive: all assays above

OB(O)O
inactive: all assays above
